Over roughly 33,000 sequences, “E-score (-0.5 to 0.5)” has its median near -0.054; the highest 2% begin near 0.35. The list comes from a sample in which the highest values are over-represented; it also holds similar and randomly drawn sequences.

The target of the test is T1, Stb5 (UniProt P38699).
T1 sequence: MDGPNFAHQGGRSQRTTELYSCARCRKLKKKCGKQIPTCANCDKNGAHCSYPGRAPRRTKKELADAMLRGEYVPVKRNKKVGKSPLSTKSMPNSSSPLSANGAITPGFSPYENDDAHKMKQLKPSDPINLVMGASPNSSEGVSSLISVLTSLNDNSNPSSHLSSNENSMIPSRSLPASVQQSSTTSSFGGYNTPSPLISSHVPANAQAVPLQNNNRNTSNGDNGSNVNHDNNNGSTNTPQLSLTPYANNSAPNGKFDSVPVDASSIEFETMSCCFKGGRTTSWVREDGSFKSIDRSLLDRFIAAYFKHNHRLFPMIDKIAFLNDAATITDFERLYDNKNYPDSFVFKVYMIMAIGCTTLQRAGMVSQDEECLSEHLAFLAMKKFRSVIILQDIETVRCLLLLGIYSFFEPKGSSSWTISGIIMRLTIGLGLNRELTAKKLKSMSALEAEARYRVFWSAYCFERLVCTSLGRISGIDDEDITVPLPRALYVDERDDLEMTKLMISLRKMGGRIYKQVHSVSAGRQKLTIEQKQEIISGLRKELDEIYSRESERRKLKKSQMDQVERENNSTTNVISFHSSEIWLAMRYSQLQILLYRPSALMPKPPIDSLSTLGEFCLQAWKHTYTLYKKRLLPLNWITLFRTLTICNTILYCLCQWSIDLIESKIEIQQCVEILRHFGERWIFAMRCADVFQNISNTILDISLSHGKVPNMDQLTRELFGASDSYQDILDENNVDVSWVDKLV
Description: PBM E-score (8-mer binding enrichment) (E-score (-0.5 to 0.5)); higher = stronger / more preferred TF binding. The note with it: protein concentration: 200 nM; construct: GST-full length. The method in brief: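 PURExpress in vitro transcription/translation supplied GST-tagged yeast transcription factors, either full-length or DNA-binding domain. Applied at about 100-200 nM to universal all-10-mer Agilent arrays double-stranded by primer extension, the bound protein was detected with fluorescent anti-GST. E-scores, modified Wilcoxon-Mann-Whitney statistics, were given by the Universal PBM Analysis Suite to ungapped eight-base words pooled with their reverse complements after masliner normalisation.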
With CATTTCTA, the “PBM E-score” value came to 0.0892.

In the case of ATAGCACC, the “PBM E-score” value was 0.396. The same measure for ATACTATG: -0.0158; for GTCCGAGA: 0.184; for CGGTCGTC: 0.0319. The same measure for ATCTCTGA: -0.172; for GATACCGC: 0.35. The same measure for ACGGATAG: -0.0573; for GTGTCGGA: 0.357; for TGGAGACA: -0.254. Consider AAGTTCCG, for which the “PBM E-score” value was found to be 0.373. The same measure for CGGCGGTC: 0.355; for ACGTCATC: -0.115. Turning to TGAACTAA, the “PBM E-score” value was -0.153.

For the sequence CGTGTAAC, the “PBM E-score” value was found to be 0.134.

As for AGACCGAA, the “PBM E-score” value was 0.236. Take TAACAGTA: the “PBM E-score” value came to -0.227.

In the case of ACCGCCGA, the “PBM E-score” value was found to be 0.405.

Regarding GCCTAGGC, the “PBM E-score” value was -0.0482.

With CCGGTGTA, the “PBM E-score” value came to 0.366. The same measure for AAAATATT: 0.114; for CTTGGGTA: -0.128; for GTTTGGGA: -0.2. The same measure for AGTGCCAG: -0.0267. The same measure for CGTTTGCA: 0.0334.

On to CACCGGCC, for which the “PBM E-score” value is 0.318. The same measure for ATAGAAGA: -0.05; for ACGCCGCT: 0.383; for CCCACAGC: -0.146. The same measure for AACCGGTG: 0.306; for AATTCTCG: -0.186; for GCCCAAGA: -0.114. The same measure for AACACCAT: 0.0943; for CTCCCCGC: 0.248.

As to CGAAATTA, the “PBM E-score” value was -0.0454. The same measure for CGCTTCCG: 0.208; for CAAGAGGG: -0.306. Regarding CAACTCCG, the “PBM E-score” value was 0.342. The same measure for CCCTATAG: -0.104; for TCTGGGCA: 0.115; for CGCCGACC: 0.345. As to CGCGGGAA, the “PBM E-score” value came out at 0.272. The same measure for AAATACCC: 0.279. Regarding CCGGGGTA, the “PBM E-score” value turned out to be 0.268. The same measure for CACCGCGC: 0.401; for AATACCGC: 0.454. The same measure for CCCCGGGC: 0.265. As for TGTATGAA, the “PBM E-score” value was 0.0366. The same measure for GCCGCACA: 0.206.

Take CACCGCCA: the “PBM E-score” value came out at 0.408.

On to ATTCGCCC, for which the “PBM E-score” value is 0.125. For the sequence CGCTTACG, the “PBM E-score” value turned out to be 0.123. As to GGACGGTA, the “PBM E-score” value is 0.241. On to GACCAATA, for which the “PBM E-score” value is 0.0169.

Consider GACGGCGC, for which the “PBM E-score” value was 0.199. The same measure for AGCTGTTA: -0.234; for GGGCGGAA: 0.241; for GACCCCGC: 0.391. ATATTCCG: the “PBM E-score” value was 0.171.

CACCACCG: the “PBM E-score” value stood at 0.21. Take ACCTTCAA: the “PBM E-score” value worked out at -0.0982.

As to AAAGCCCG, the “PBM E-score” value worked out at 0.457. The same measure for AACCGCTG: 0.0244; for ATGGTTCG: -0.0398; for GGGTTTCA: 0.19.

As to AGGCGATC, the “PBM E-score” value turned out to be -0.302. For CCGTGAGC, the “PBM E-score” value is 0.196. The same measure for ACCCCGTG: 0.367; for AGTTCAGC: -0.299; for AAGTCTGC: -0.211.

Regarding AGGCGCCA, the “PBM E-score” value came to 0.041. The same measure for CTACCGAC: 0.264. With CATGCCCG, the “PBM E-score” value was 0.122. In the case of AGCCGGCG, the “PBM E-score” value was 0.248.

Regarding AACTGTGA, the “PBM E-score” value stood at -0.19.

For the sequence ACCTGGAG, the “PBM E-score” value was determined as -0.133.

For the sequence AACCGGAG, the “PBM E-score” value was 0.302.

Turning to CGGACTGA, the “PBM E-score” value stood at 0.359. The same measure for TACAACCA: -0.0508; for GAAGCCGC: 0.202; for CGCCGAGC: 0.261. The same measure for TACCCCCA: -0.114. Turning to ACGATCGG, the “PBM E-score” value is 0.298.

As for AGTCAAAA, the “PBM E-score” value turned out to be -0.00563.

For the sequence CTCTAATA, the “PBM E-score” value worked out at -0.188. The same measure for GGGTGGTA: -0.0756.
